Hits are enriched below; roughly 2.6% of the tested compounds scored in any of these assays.
eIF4H inh – human eIF4H binding inhibitors, primary screen, translation initiation inhibitor project, biochemical, uHTS, fluorescence polarization; inhibition, % at 35 µM; eIF4H fluorescence polarization binding assay; Eukaryotic translation initiation factor 4H (Homo sapiens), Q15056; 0.94% of 290,000 active;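 further: calls also rest on retests at 20 µM and on dose response follow-up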
PHOSPHO1 block – PubChem AID 1565; recombinant PHOSPHO1, absorbance phosphatase assay; inhibition, % at 13.3 µM; 1.1% of 290,000 active; in the data active means inhibition above about 60%
PABP1 MLLE inh – inhibitors of PABP1 MLLE–PAM2 peptide binding, primary screen, biochemical, fluorescence polarization, FITC-PAM2, GST-MLLE; 0.36% of 360,000 active; inhibition, % at 20 µM; Polyadenylate-binding protein 1 (Homo sapiens), P11940; AID 588489, 2011; in the data active means inhibition above about 35%, passing the limit was not always enough;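 further: plate controls were DMSO wells with GST-MLLE for no effect and wells lacking GST-MLLE protein for full effect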
Target sequence (P11940 whole entry, looked up): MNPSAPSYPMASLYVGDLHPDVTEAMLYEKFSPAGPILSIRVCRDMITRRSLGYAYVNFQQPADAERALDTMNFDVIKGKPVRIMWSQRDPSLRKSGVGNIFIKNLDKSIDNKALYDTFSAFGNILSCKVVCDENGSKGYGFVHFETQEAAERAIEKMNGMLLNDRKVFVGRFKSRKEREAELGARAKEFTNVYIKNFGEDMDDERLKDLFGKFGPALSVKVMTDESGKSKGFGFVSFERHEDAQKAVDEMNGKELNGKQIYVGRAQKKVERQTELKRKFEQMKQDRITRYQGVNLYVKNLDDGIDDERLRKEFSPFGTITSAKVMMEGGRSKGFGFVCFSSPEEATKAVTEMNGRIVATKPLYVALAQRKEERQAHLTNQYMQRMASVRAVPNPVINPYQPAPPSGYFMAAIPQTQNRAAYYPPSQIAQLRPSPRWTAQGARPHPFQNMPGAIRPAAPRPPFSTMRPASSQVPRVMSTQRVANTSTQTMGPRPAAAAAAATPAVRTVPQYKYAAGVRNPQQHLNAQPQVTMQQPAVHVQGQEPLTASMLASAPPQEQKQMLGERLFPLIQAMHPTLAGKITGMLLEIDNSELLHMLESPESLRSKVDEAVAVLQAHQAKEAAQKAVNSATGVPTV
CRFBP-R2 block – antagonists of CRF-BP/CRF-R2 complex, primary screen, cell-based, HEK293, calcium dye fluorescence, uHTS; 0.59% of 350,000 active; CRF-induced calcium fluorescence; inhibition, % at 11.8 µM;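 active means inhibition of the ligand-induced calcium signal above about 50% at the single tested concentration, limit read from the data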
PABP FP inh – PABP poly(A) RNA binding inhibitors, primary screen, biochemical, fluorescence polarization, uHTS; Polyadenylate-binding protein 1 (Homo sapiens), P11940; inhibition, % at 35 µM; 1% of 290,000 active; AID 2014, 2009;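 further: calls also rest on retests at 20 µM and on dose response follow-up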
Active calls of the source: *; ? = inconclusive; . = no result shown; + = active, no number. Unless noted, how the calls were made is not given here.

SMILES	eIF4H inh	PHOSPHO1 block	PABP1 MLLE inh	CRFBP-R2 block	PABP FP inh
COc1cc(OC)c(C2Nc3cccc4cccc(c34)N2)c(OC)c1	70*	52	19	-8	57*
O=C(CC(O)c1ccncc1)c1ccccc1O (stereo not drawn)	.	.	7	-8	.
Cc1oc(C)c2c(=O)ccc3c(c12)OC(N)=C(C#N)C3c1ccccc1 (stereo not drawn)	78	2	-51	-6	-5
COc1ccc(NC(=S)Nc2ccccc2)cn1	?	-7	25	-1	7
N#C/C(=C\c1ccccc1[N+](=O)[O-])C(=O)NCc1ccccc1	69*	32	57*	-31	41*
CC(C)NC(=O)Nc1ccc2c(c1)C(=O)N([C@H](C)CO)C[C@@H](C)[C@@H](CN(C)C(=O)NC1CCCCC1)O2	.	.	0	-2	.
CC(=O)C1=C(O)C(=O)N(Cc2ccccc2)C1c1ccc(F)cc1 (stereo not drawn)	8	10	-5	56*	7
Cc1cccc2cc(COC(=O)c3cccnc3)c(=O)[nH]c12	-2	78*	-107	0	28
CC1(C(=O)NS(=O)(=O)Cc2cccc(Cl)c2)CCN1C(=O)C1(c2ccc(Cl)cc2)CCC1 (stereo not drawn)	.	.	-7	.	.
CC(NC(=O)C(=O)c1cn(CC(=O)N2CCOCC2)c2ccccc12)c1ccccc1 (stereo not drawn)	-10	-4	10	5	-2
COc1ccccc1NC(=O)c1ccc(NC(=O)c2cc3c(s2)CCC3)cc1	-7	18	-3	-5	25
N=C1/C(=C/c2cccn2-c2ccc([N+](=O)[O-])cc2)C(=O)N=C2SC=CN12	15	-8	-5	2	-18
CN(CCO)c1nc(N)c2c(N)nc3c(c2c1C#N)CC(=O)N3C1CCCC1	?	36	.	.	77*
Cc1ccc(S(=O)(=O)Nc2nc(C)c(NC(=O)OCCCl)s2)cc1	1	8	19	-9	9
Cc1c(C(=O)O)sc(S(=O)(=O)N2CCN(C(=O)Cc3ccc(F)cc3)CC2)c1C(=O)O	.	.	11	52*	.
O=C(CSc1nc2ccccc2c(=O)n1CCCO)Nc1ccc2c(c1)OCCO2	.	.	6	17	.
COc1ccc(NC(=O)C2(C)CCN2C(=O)c2ccccc2CCc2ccccc2)cc1OC (stereo not drawn)	.	.	9	.	.
Cc1ccc(-c2csc3nnc(SCC(=O)N4CCN(Cc5ccccc5)CC4)n23)cc1	-20	74*	-9	66*	-14
CCSC1=N/C(=C\c2ccc3c(c2)OCO3)C(=O)S1	-2	-19	-14	-25	9
COc1ccc(-n2cc(C#N)c(=O)n(Cc3ccc(F)cc3)c2=O)cc1	17	8	10	-9	4
Cc1cc(C)cc(CC(=O)N2CCC2(C)C(=O)NS(=O)(=O)c2cc(C)ccc2F)c1 (stereo not drawn)	.	.	10	.	.
COc1cc2cc(CN(Cc3nnnn3Cc3ccccc3)CC3CCCO3)c(=O)[nH]c2cc1OC (stereo not drawn)	54*	29	17	9	68*
CC(C)CC1C(=O)N(Cc2cn(CC3CCCCC3)nn2)CCS(=O)(=O)N1Cc1ccc(-c2cccc(C#N)c2)cc1 (stereo not drawn)	.	.	-3	-5	.
O=C(CC(c1ccccc1)c1ccccc1)N1CCN(c2ccccn2)CC1	-2	66*	0	3	-3
S=C(Nc1ccc2nc(-c3ccccn3)c(-c3ccccn3)nc2c1)N1CCOCC1	34	-91	46*	-16	44
SMILES	eIF4H inh	PHOSPHO1 block	PABP1 MLLE inh	CRFBP-R2 block	PABP FP inh
CC(C)OCCCNC(=S)Nc1ccc(S(N)(=O)=O)cc1	-10	86*	5	-5	4
N#C/C(=C\c1ccc(Sc2ccc(Cl)cc2)o1)c1nc2ccccc2[nH]1	58*	4	-45	-30	100*
O=C(CN(Cc1ccccc1)C(=O)CSc1nnc(COc2ccccc2)o1)NC1CCCC1	4	-14	25	45	0
CCCc1nc2c(C)cc(Br)cn2c1Cc1ccsc1	.	.	43*	.	.
Cc1ccc(-n2nnnc2SCc2nnc(-c3ccccc3Br)o2)cc1	16	12	-97	136*	18
CC1(C(=O)NCc2ccccc2Br)CCN1Cc1csc2ccccc12 (stereo not drawn)	.	.	-10	.	.
CCOC(=O)c1nnn(CC(=O)N2N=C(c3cc(C)ccc3C)CC2c2ccc(OC)cc2)c1C(=O)OCC (stereo not drawn)	-8	-2	6	-6	9
COc1ccc(/C=C2\SC(=S)N(NC(=O)c3csc4c3CCCC4)C2=O)cc1	-5	72*	-125	7	-6
CCOC(=O)c1cc(S(=O)(=O)Nc2ccc(F)cc2F)cn1C	.	58	4	72*	.
OC[C@@H]1CN(Cc2cccs2)C[C@H](n2cnc3c(NCc4ccc(F)cc4)ncnc32)O1	.	.	-6	.	.
O=C1C(Cl)=C(N2CCCCC2)C(=O)C(Cl)=C1c1cnc(N2CCCCC2)s1	?	-14	48*	-11	-8
COc1ccc(C(c2nnnn2Cc2ccccc2)N2CCN(c3ccccc3)CC2)cc1 (stereo not drawn)	5	-3	15	57*	12
N/C(=N\OS(=O)(=O)c1ccccc1)c1ccccn1	0	79*	-2	-4	-4
COc1ccc(S(=O)(=O)Nc2ccccc2C(=O)Nc2nc(-c3ccc(F)cc3)cs2)cc1OC	-10	4	2	47	-7
Cn1cc(CN2CCC(Oc3ccc(C(=O)N4CCCCC4)cc3)CC2)cn1	6	-19	-1	19	-11
CCN(CC(=O)NCc1ccc(F)cc1)C(=O)COc1ccc2ccccc2c1	-18	4	-5	-27	4
O=[N+]([O-])c1ccccc1CNc1ccc(F)c(Cl)c1	74	-18	-3	2	+
COc1ccc(CCNc2oc(COc3ccccc3)nc2C#N)cc1	-9	26	-5	50	1
Cc1cc(S(=O)(=O)NC2CCCCC2)ccc1OCC(=O)NCC1CCCO1 (stereo not drawn)	-2	43	5	57*	-7
Cc1ccc(S(=O)(=O)CNC(=S)c2ccc3ccccc3c2)cc1	-6	86*	26	-40	-5
O=c1cccccc1NN=C1CCCCC1	82*	14	-16	3	62*
O=[N+]([O-])c1c(NCCCO)cc(SCc2ccco2)c2nonc12	?	-5	41*	-13	-14
N=c1c(C(=O)NCc2ccco2)cc2c(=O)n3ccccc3nc2n1C1CCCC1	78*	37	32	7	53*
CCc1cc(-c2n[nH]c(=S)n2-c2ccccc2C)cs1	-8	86*	-4	-12	2
CSC(=Nc1ccccc1)N=C(SCc1ccccc1)N(C)C	.	.	-54	-67	.
CNC(=O)C[C@H]1C(=O)N(c2ccc(Br)cc2)C[C@@H]1C	.	.	14	-1	.
